Assay outcomes from PubChem BioAssay.
BAZ2B block = inhibitors of human BAZ2B bromodomain; Q9UIF8; AlphaScreen BAZ2B-H3K14Ac peptide displacement; Potency, µM (doses to about 114 µM), hits mostly inhibitors; 4.4% of 360,000 active; AID 504333; further: nearly all actives have a fitted effect of over 60% in size
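In this displacement format the biotinylated H3(5-23) peptide acetylated at Lys14 serves as ligand at 50 nM, with BAZ2B at 50 nM in PBS pH 7.4 containing 0.01% Tween-20. Donor and acceptor beads are 10 ug/mL final.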
JMJD2A Tudor = blocks the human JMJD2A Tudor domain. O75164. AlphaScreen JMJD2A-Tudor / H3K4me3 peptide binding. Potency, µM (doses to about 114 µM), usual class: inhibitors. 4.4% of 390,000 active. AID 504339; further: nearly all actives have a fitted effect of over 50% in size
HP1b binding inh = HP1-beta chromodomain-methylated histone interaction inhibition; AlphaScreen HP1-beta / biotin-H3K9me3 peptide binding; Potency, µM (highest dose often 114 µM), actives largely listed as inhibitors; 0.56% of 390,000 active; further: nearly all actives have a fitted effect of over 70% in size
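Compound inhibition of the preformed complex between 50 nM HP1-beta and 50 nM biotinylated H3K9me3 peptide was read by AlphaScreen. Buffer was PBS pH 7.4 with 0.01% Tween-20. Incubations ran 30 min at room temperature, with 10 ug/mL donor/acceptor beads.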
G9a block = inhibitors of human histone lysine methyltransferase G9a. G9a H3K9 monomethylation, AlphaScreen, 2 h. Potency, µM (doses to about 102 µM), actives largely listed as inhibitors. Q96KQ7. AID 504332. 8.8% of 350,000 active; further: nearly all actives have a fitted effect of over 75% in size
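Step 1: enzyme (final 20 nM) with compound, 15 min RT. Step 2: substrate peptide 500 nM and SAM 20 uM, 2 h RT. Step 3: anti-H3K9me1 antibody and AlphaScreen beads, 10 min, then plate read.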
CtBP-E1A blk = CtBP/E1A binding inhibition | AlphaScreen GST-E1A/His-CtBP binding, 1536-well; hits give low values | activity change, % (test concentration not listed) | 0.49% of 340,000 active | AID 651724; in the data active means activity change below about -65%; inconclusive means mostly about -30% to -63%
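GST-E1A and His-tagged CtBP (125 nM each as 5X stock) were preincubated with pin-transferred compound for 2 h at 37 °C in the dark, then glutathione donor and nickel acceptor beads were added for 1 h before AlphaScreen reading.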
Six1-Eya2 inh = blocks human Six1 binding to Eya2; Q15475+O00167; AlphaScreen GST-Six1/His-Eya2 binding, biochemical; hits give low values; activity change, % (no concentration beside the values); 0.56% of 360,000 active; AID 651725; in the data active means activity change below about -65%; inconclusive means mostly about -30% to -63%
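Compounds are tested against tagged Six1 and Eya2 proteins bridged by glutathione donor and nickel acceptor beads; after a one-hour incubation at 37 °C without light, AlphaScreen emission is recorded.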
A number is an active result; – = inactive; ? = inconclusive; · = not tested or not shown; [ ] = dose if it differs, or a comment. Sampled rows, rich in hits. Any-hit rate of the full collection: about 10%. Unless noted, the call rests on the fitted dose curve; in most records, active means well fitted inhibition curve with a large enough effect; inconclusive means small, poorly fitted or top-dose-only effect; inactive means no such curve, though single readings can be large or run the other way.

SMILES	BAZ2B block	JMJD2A Tudor	HP1b binding inh	G9a block	CtBP-E1A blk	Six1-Eya2 inh
C=CCn1c(SCCCc2ccccc2)nc2c1c(=O)[nH]c(=O)n2C	–	–	–	44.7µM	–	–
Cc1ccc(C(=O)Nc2nnc(S(=O)(=O)N3CCCc4ccccc43)s2)cc1	–	–	–	–	·	·
O=S(=O)(c1ccccc1)c1nnn2c1nc(NCc1ccccc1)c1cc(Cl)ccc12	–	–	–	–	·	·
CNC(=S)N=Nc1c(O)[nH]c2ccccc12	–	–	–	–	-69	-70
COc1ccc(C(=S)N2CCOCC2)cc1OC(=O)c1ccccc1	–	–	?	10µM	–	–
Cc1ccc(C(=O)CSc2nnc(CNc3nc(-c4ccccc4)cs3)n2C)cc1	?	–[11.4 µM]	–	35µM	–	?
O=C(Cc1ccccc1)Nc1ccc(-c2nnc(-c3ccco3)o2)cc1	–	–	–	–	–	–
CC1Cn2c(C(=O)NCc3ccccc3Cl)cc3cccc(c32)S1 (centres undefined)	–	–	–	–	·	·
O=C(COC(=O)c1ccccc1Nc1ccccc1)NCc1ccccc1	–	–	–	50.1µM	–	–
CCOC(=O)N1CCN(S(=O)(=O)c2ccc(C(=O)Nc3nc4ccc(F)cc4s3)cc2)CC1	–	–	–	–	–	–
CCc1ccc(OCCCSc2nc(-c3ccc(C(C)(C)C)cc3)nc3cc(=O)[nH]n23)cc1	50µM	25µM	–	–	·	·
O=c1cc(O)nc(-c2ccccc2)s1	–	–	–	45µM	–	–
Cc1nn(-c2ccccc2)c(OC(=O)c2ccc(Cl)cc2)c1S(=O)(=O)c1ccccc1	–	–	–	?	·	·
CC(=O)C1=C(O)C(=O)N(c2ccccn2)C1c1cccc(F)c1 (centres undefined)	?	–	–	44.7µM	–	–
COc1cccc(-n2c(=O)c3c(C)c(C)sc3n(Cc3ccccc3C#N)c2=O)c1	–	–	–	–	·	·
CC(=O)N1CCN(C(=O)CCCNC(=O)c2ccc(Cl)cc2)CC1	·	–	–	·	–	–
O=C(CSc1cccc2cccnc12)OCC(=O)c1ccc(Br)cc1	–	–	–	–[0.0925 µM]	–	–
CN(CC(=O)Nc1c(Cl)cccc1Cl)C(=O)c1cccc(-n2cccc2)c1	35µM	14µM	32µM	–[0.501 µM]	–	–
N#Cc1ccc(CN2CCN(C(=O)c3cn(Cc4ccccc4)nc3-c3cccnc3)CC2)cc1	–	–	–	?	–	–
Cc1c2oc3c(C)ccc(C(=O)N[C@@H]4C(=O)N[C@H](C(C)C)C(=O)N5CCC[C@H]5C(=O)N(C)CC(=O)N(C)[C@@H](C(C)C)C(=O)O[C@@H]4C)c3nc-2c(C(=O)N[C@@H]2C(=O)N[C@H](C(C)C)C(=O)N3CCC[C@H]3C(=O)N(C)CC(=O)N(C)[C@@H](C(C)C)C(=O)O[C@@H]2C)c(N)c1=O	·	·	·	11µM	·	·
COc1ccc(OC)c(NC2c3ccccc3C(=O)N2c2cccnc2)c1 (centres undefined)	–	–	–	50µM	–	–
Cc1ccc(S(=O)(=O)N2CCN(C(=O)COC(=O)CCOc3ccccc3C)CC2)c(C)c1	–	–	–	11.2µM	–	–
Cc1ccc(O)c(Nc2c3ccccc3nc3ccccc23)c1	35.5µM	?	?	?	–	?
CCn1c(C)cc(/C=C2\NC(=O)N(Cc3ccccc3)C2=O)c1C	–	89µM	–	13µM	–	–
CC1CCN(C(=O)CN2CCSc3ccc(S(=O)(=O)N(C)C)cc32)CC1	–	–	–	–	·	·
SMILES	BAZ2B block	JMJD2A Tudor	HP1b binding inh	G9a block	CtBP-E1A blk	Six1-Eya2 inh
Cn1c(=O)oc2cc(S(=O)(=O)NC(Cc3ccccc3)C(=O)Nc3ccc(F)c(Cl)c3)ccc21 (centres undefined)	–	–	–	–	·	·
CCCCCCS(=O)[C@H]1CS(=O)(=O)C[C@@H]1S(=O)CCCCCC (some centres undefined)	–	–	–	8.9µM	–	–
CCOC(=O)C1=C(C)N(CCCCCC(=O)O)C(=O)NC1c1ccccc1Cl (centres undefined)	?	–	–	56µM	–	–
Cc1ccccc1C(=O)OC1OC(=O)C(Cl)=C1Nc1ccc(C(=O)O)cc1 (centres undefined)	–	14.1µM	?	?	?	–
CCCCc1nn2c(=O)cc(COC(=O)c3ccc(NC(=O)CCc4ccccc4)cc3)nc2s1	–	–	–	–	·	·
O=C1CCc2cc(S(=O)(=O)Nc3ccc(F)c(Cl)c3)ccc2N1	·	–	·	·	·	·
COc1ccc(NC(=O)c2nc(S(C)(=O)=O)ncc2N(Cc2ccc(C)cc2)Cc2ccco2)cc1Cl	–	–	–	–	·	·
COc1ccc(Nc2nc(N)nc(CSC(=S)N3CCCCC3)n2)cc1	70.8µM	?	–	?	·	–
O=C1CCSC2(C(=O)N(Cc3ccc(F)cc3)c3ccccc32)N1c1ccc(Cl)cc1 (centres undefined)	–	–	–	?	·	·
COc1ccc(CCC(=O)NNC(=O)Nc2ccc(OC)c(OC)c2)cc1	–	–	–	–	–	–
O=[N+]([O-])c1ccc(-c2cn(-c3ccc(Cl)cc3)c(=S)[nH]2)cc1	–	–	–	?	–	–
COc1cccc(-n2c(SCC(N)=O)nc3c(oc4ccccc43)c2=O)c1	–	–	–	–	·	·
CCOc1ccc(Nc2nc(N)nc(CN(C)C3CCCCC3)n2)cc1	28.2µM	20µM	–	–	–	?
Cn1cc(C(c2ccccn2)c2cn(C)c3ccccc23)c2ccccc21	35.5µM	22.4µM	?	–[12.7 µM]	?	?
CC(=O)N1CCOc2cc(S(=O)(=O)NCc3ccc(C)cc3)c(C)cc21	–	–	–	–	·	·
COc1cc(/C=C2\SC(=Nc3ccccc3)N(Cc3ccco3)C2=O)ccc1OC(C)C(=O)O (centres undefined)	?	?	–	?	–	–
CCOc1ccccc1C1Nc2ccccc2-c2nnc(SCc3ccccc3)nc2O1 (centres undefined)	–	–	–	?	·	·
COc1ccc(NC(=O)NNC(=O)CCc2ccc(O)c(O)c2)cc1OC	–	28µM	?	–	–	–
COCCNC(=O)CCn1c(=O)c2cc(OC)c(OC)cc2n(CC(=O)Nc2ccccc2OC)c1=O	–	–	–	–	·	·
COc1ccc(-c2cn3nc(N4CCCC(C(=O)Nc5cc(C)cc(C)c5)C4)sc3n2)cc1 (centres undefined)	–	–	–	?	·	·
CC(=O)C1=C(O)C(=O)N(c2ccccn2)C1c1ccccc1[N+](=O)[O-] (centres undefined)	?	20µM	–	?	–	–
Cc1cc(NC(=O)CSc2ccccn2)no1	–	–	–	45µM	·	–
C/C(CCN1CCc2nc(-c3ccccc3)c(-c3ccccc3)cc2C1)=N\O[C@@H](C)c1cc(-c2c(C)cc(C)cc2C)no1	–	–	–	?	–	–
Cc1cc(C)c2c(CC(=O)Nc3c(C(=O)c4ccc(F)cc4)oc4ccccc34)coc2c1	–	–	–	–	·	·
